Results as given in PubChem BioAssay (NCI).
The panel holds about 83,000 compounds, 20% with a hit somewhere; the sample as a whole holds those more often.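 For each line, cells grew in 96-well plates with the test compound present at a single concentration for 48 hours.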 A number with no mark means an inactive call. The source made the active and inactive calls. Rule for the calls: active = growth percent below 10; inactive = the rest.

What was measured:
Assay in all cases: NCI-60 one-dose screen, 48 h (100 = growth as untreated, 0 = no growth, -100 = all killed)
Settings in all cases: 10 µM unless noted
NCI-H23 lung = test system: NCI-H23 lung
NCI-H226 lung = test system: NCI-H226 lung
NCI-H322M lung = test system: NCI-H322M lung
HOP-62 NSCLC = test system: HOP-62 NSCLC
NCI-H460 lung = test system: NCI-H460 lung
HOP-92 NSCLC = test system: HOP-92 NSCLC
NCI-H522 lung = test system: NCI-H522 lung
A549/ATCC NSCLC = test system: A549/ATCC NSCLC
786-0 renal = test system: 786-0 renal
COLO 205 colon = test system: COLO 205 colon

SMILES | growth (NCI-H23 lung) | growth (NCI-H226 lung) | growth (NCI-H322M lung) | growth (HOP-62 NSCLC) | growth (NCI-H460 lung) | growth (HOP-92 NSCLC) | growth (NCI-H522 lung) | growth (A549/ATCC NSCLC) | growth (786-0 renal) | growth (COLO 205 colon)
Cc1cc(C(=O)CCCC(=O)c2cc(C)c(O)c(C)c2)cc(C)c1O | 99.8% | 85% | 114% | 98.9% | 112% | 82.9% | 91.1% | 104% | 93.9% | -53.1% (active)
Cc1c(C(C)(C)O)cn2ncnc(Oc3ccc(NC(=O)Nc4ccc(Cl)c(C(F)(F)F)c4)c(F)c3)c12 | 30.6% | 62.6% | 92.1% | 101% | 25.9% | 36.4% | 39.9% | 41.2% | 64.8% | 72.8%
COC(=O)[C@@]12CC=C(C)[C@]3(C[C@H](c4ccoc4)OC3=O)[C@H]1C=C[C@@H](O)[C@@]2(O)C(=O)OC | 100% | 116% | 88.7% | 91.3% | 111% | 102% | 66.3% | 84.9% | 97.4% | 110%
CC(=O)N1N=C(c2ccc(Nc3nc(Nc4ccc(F)cc4)nc(Nc4ccc(F)cc4)n3)cc2)CC1c1ccc(N(C)C)cc1 (stereo not given) | 52.2% | 74.6% | 84% | 54.5% | 54.3% | 35.3% | 46% | 39.3% | 58.5% | 46.6%
COCCn1cc(-c2nc(-c3cc4cccnc4n3C)cs2)c2ccccc21 | 39.4% | 60.9% | 41.6% | 52.5% | 19.9% | 44.1% | -6.38% (active) | 28.9% | 56.7% | 11.9%
COc1cc([C@@H](CCO)C[C@H](C)c2ccc3ccccc3c2)cc(OC)c1OC | 54.6% | 56.4% | 46.7% | 40.6% | 17.3% | 30.8% | -7.95% (active) | 46.8% | 28% | 16.1%
C=C1C(=O)O[C@H]2[C@H]1CC/C(COC(=O)NCc1ccc(Cn3c(=O)sn(-c4ccc(I)cc4)c3=O)cc1)=C\CC[C@@]1(C)O[C@@H]21 | 94.8% | 89.6% | 101% | 97.8% | 91.9% | 54.9% | 2.14% (active) | 94.9% | 75.2% | 36.9%
COc1cc2ncnc(Nc3ccc(F)c(Cl)c3)c2cc1OCC(=O)N1CCOCC1 | 90.7% | 102% | 24.7% | 98.1% | 99.5% | 92.1% | 33% | 74.8% | 78.5% | 106%
C/C=C1/CN(CCCCC)CC[C@H]1C(=O)c1cc2ccccc2[nH]1 | 85.1% | 92.9% | 86.6% | 85.5% | 97.3% | 52.3% | 88.1% | 100% | 99.9% | 98.9%
N#Cc1nn(-c2cc(=O)[nH]c3ccc(Br)cc23)c(N)c1C#N | 102% | 98.4% | 93.3% | 83.2% | 105% | -90.8% (active) | 78.4% | 101% | 97.4% | 80%
CCOC(=O)C1=C(CCl)N(C)C(=O)NC1c1ccc2c(c1)OCO2 (stereo not given) | 70.7% | 77% | 85% | 74.7% | 72.1% | 53.9% | 32.7% | 87.5% | 53.9% | 69.1%
CCCCC#Cc1c(I)n(C2OC(CO[Si](C)(C)C(C)(C)C)C3OC(C)(C)OC32)c(=O)n(C(=O)c2ccccc2)c1=O (stereo not given) | 51.9% | 67.7% | 110% | 94.8% | 68.5% | -37.6% (active) | 71% | 67.7% | 64.1% | -46.9% (active)
COc1cc2c(cc1OCCCN1CCN(C(=S)SCCC(C#N)(c3ccccc3)c3ccccc3)CC1)N=C[C@@H]1CCCN1C2=O | -46.7% (active) | -55.8% (active) | -62.2% (active) | 1.76% (active) | -80.3% (active) | -71% (active) | -48.3% (active) | -3.55% (active) | -94.9% (active) | -69.5% (active)
CCN1C(=O)N(CC)C2C1NN=c1s/c(=C\c3ccc(OC)cc3)c(=O)n12 (stereo not given) | 32.2% | 60.5% | 45.9% | 37.1% | 4.22% (active) | 33% | -9.26% (active) | 10% | 20.8% | -7.08% (active)
COc1ccc(-c2cn(Cc3cc4ccccc4s3)nn2)cc1OCCN1CCCCC1 | 78.3% | 95.6% | 94.2% | 84% | 90% | 50% | 91.7% | 80.2% | 69.1% | 60.7%
C=CN(C(=O)N1CCN(c2cc3c(cc2F)c(=O)c(C(=O)O)cn3C2CC2)CC1)c1nc(-c2ccc(Cl)cc2)cs1 | 67.8% | 87.9% | 69.4% | 69.4% | 23.5% | 60.1% | 64.7% | 40.7% | 82.8% | 84.2%
CN1CCOCCN(C)Cc2ccc3ccc(cc3c2)CN(C)CCOCCN(C)Cc2ccc3ccc(cc3c2)C1 | 90.2% | 111% | 99.6% | 91.8% | 59.5% | 85.8% | 110% | 96.3% | 75.8% | 94.6%
C#CCOc1cccc(Nc2ncnc3cc(NC(=O)CCl)ccc23)c1 | -65% (active) | -26.7% (active) | -13.9% (active) | -61.6% (active) | -55.3% (active) | -76.9% (active) | -76.1% (active) | -59.4% (active) | -69.1% (active) | -79.9% (active)
O=C(O)CC(C(=O)O)/C(=C\c1ccccc1)c1ccccc1 (stereo not given) | 105% | 86.4% | 116% | 89.3% | 106% | 93.3% | 128% | 99.5% | 114% | 99.5%
O=C(NCCNC(c1ccccc1)C(NCCNC(=O)c1ccccc1)c1ccccc1)c1ccccc1 (stereo not given) | 83.3% | 100% | 95.7% | 104% | 59.6% | 84.8% | 69.4% | 106% | 106% | 106%
